Sampled rows, rich in hits. Any-hit rate of the full collection: about 0.88%.
FXIIa mix inh: human factor XIIa inhibitors, primary screen, biochemical, pooled compound mixtures, fluorogenic substrate | purified FXIIa | inhibition, % at 5 µM | 62,000 compounds, 0.2% hits | AID 684, 2007
FXIa inh mix: FXIa protease inhibitors in compound pools, primary screen, biochemical, 10-compound mixtures; inhibition, % at 5 µM; 62,000 compounds, 0.19% hits; purified FXIa, fluorogenic substrate, pooled mixtures; Coagulation factor XI (Homo sapiens), P03951;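 further: each value is inhibition by a whole ten-compound pool holding the compound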
MT1-MMP txn act: MT1-MMP promoter reporter activation – cell-based, luciferase luminescence, primary screen. HT1080 MT1-MMP promoter luciferase reporter, overnight; hits give high values. activation factor at 10 µM. 86,000 compounds, 0.16% hits;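 active means activation factor of at least 2 for MT1-MMP transcription at 10 µM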
Her2 expr inh: inhibitors of Her2 protein expression, primary screen, SKBR-3 cells, AlphaScreen, 66K library | Receptor tyrosine-protein kinase erbB-2 (Homo sapiens), P04626 | SKBR-3 HER2 protein level, 18-24 h; hits give low values | HER2 level % of control, % at 10 µM | 65,000 compounds, 0.69% hits;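 active means HER2 level under 5% of the carrier-only control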;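 further: lower value means stronger loss of Her2 protein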
Target sequence (P04626 whole entry, looked up): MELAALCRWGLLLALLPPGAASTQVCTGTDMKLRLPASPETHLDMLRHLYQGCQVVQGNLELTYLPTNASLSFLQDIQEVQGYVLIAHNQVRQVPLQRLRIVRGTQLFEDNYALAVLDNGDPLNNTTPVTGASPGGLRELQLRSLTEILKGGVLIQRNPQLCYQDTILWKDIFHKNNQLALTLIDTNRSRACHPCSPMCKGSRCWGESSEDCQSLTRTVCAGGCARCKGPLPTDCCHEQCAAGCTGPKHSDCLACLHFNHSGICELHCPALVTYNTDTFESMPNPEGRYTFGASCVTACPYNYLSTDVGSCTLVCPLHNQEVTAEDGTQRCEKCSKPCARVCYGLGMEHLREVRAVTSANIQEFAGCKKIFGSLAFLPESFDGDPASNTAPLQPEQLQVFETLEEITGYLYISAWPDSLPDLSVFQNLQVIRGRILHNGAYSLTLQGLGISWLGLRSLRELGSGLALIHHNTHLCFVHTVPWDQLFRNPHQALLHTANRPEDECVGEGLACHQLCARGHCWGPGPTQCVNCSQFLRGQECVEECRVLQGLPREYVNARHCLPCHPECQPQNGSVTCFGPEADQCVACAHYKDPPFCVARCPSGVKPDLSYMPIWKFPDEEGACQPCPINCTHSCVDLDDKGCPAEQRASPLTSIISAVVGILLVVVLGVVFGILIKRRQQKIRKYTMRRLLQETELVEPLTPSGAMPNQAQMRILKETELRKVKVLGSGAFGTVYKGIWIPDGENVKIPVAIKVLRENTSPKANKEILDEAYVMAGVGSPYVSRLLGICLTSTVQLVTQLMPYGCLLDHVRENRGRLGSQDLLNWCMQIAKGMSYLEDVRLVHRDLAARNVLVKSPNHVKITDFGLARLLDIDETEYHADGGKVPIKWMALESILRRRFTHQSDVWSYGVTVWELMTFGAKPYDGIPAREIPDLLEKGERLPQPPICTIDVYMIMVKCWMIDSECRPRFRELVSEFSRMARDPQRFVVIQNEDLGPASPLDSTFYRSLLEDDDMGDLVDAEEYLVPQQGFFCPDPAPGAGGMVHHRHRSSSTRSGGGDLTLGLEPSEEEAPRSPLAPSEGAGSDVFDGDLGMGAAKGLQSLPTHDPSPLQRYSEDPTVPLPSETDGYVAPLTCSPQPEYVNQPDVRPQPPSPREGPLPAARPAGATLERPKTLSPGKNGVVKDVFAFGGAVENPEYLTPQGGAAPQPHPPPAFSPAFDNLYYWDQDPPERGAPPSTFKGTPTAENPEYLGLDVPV
Each line names hits and unclear results; the compound was inactive in the other large screens. Unless noted, no stated cut-off is given here; in the data, active means inhibition above about 20% (passing the limit was not always enough); inactive means the rest.

CNC(=O)c1c(C)nc(SCC(=O)NCc2ccc(OC)cc2)c(C#N)c1-c1ccco1	Her2 expr inh -33
COc1ccccc1N1CCN(CC(=O)c2c(C)[nH]c3ccccc23)CC1	none
C#CCOC(=O)c1ccccc1C(=O)OCC#C	Her2 expr inh -22
CC(C)Cn1c(=O)c(C(=O)Nc2ccncc2)c(O)c2ccccc21	Her2 expr inh -13
COC(=O)[C@@H]1C[C@@]2(O)[C@@H](O)[C@@H](O)[C@@H](O)C[C@H]2N1Cc1cc(F)ccc1F	none (no result: FXIIa mix inh, FXIa inh mix, Her2 expr inh)
COC(=O)[C@H]1C[C@@H]1[C@H](NC(=O)[C@@H]1CCCN1C(=O)OC(C)(C)C)c1ccccc1	none (no result: FXIIa mix inh, FXIa inh mix, Her2 expr inh)
O=C(NCc1nc2ccccc2[nH]1)[C@H]1C[C@@H]1[C@H](NP(=O)(c1ccccc1)c1ccccc1)c1ccccc1	none (no result: FXIIa mix inh, FXIa inh mix, Her2 expr inh)
c1ccc(-c2nc3c(ccc4ccccc43)[nH]2)nc1	MT1-MMP txn act 2.3 (no result: FXIIa mix inh, FXIa inh mix, Her2 expr inh)
COC(=O)[C@@]1(Cc2ccc(OC)cc2)[C@H]2c3cc(C(=O)N4CCCC4)n(CCc4ccc(O)c(OC)c4)c3C[C@H]2CN1C(=O)c1ccccc1	none (no result: FXIIa mix inh, FXIa inh mix, Her2 expr inh)
COC(=O)c1ccc(C(NC(=O)OCc2ccccc2)/C(=C/[C@@H](C)C(=O)Nc2ccc(OC)cc2)c2cccnc2)cc1 (some centres not stated)	none (no result: FXIIa mix inh, FXIa inh mix, Her2 expr inh)
COc1cc(/C=C(/C(=O)c2cccs2)c2nc3ccccc3[nH]2)cc(OC)c1O	none (no result: FXIIa mix inh, FXIa inh mix, Her2 expr inh)
COC(=O)[C@@]1(Cc2ccc(F)cc2)[C@H]2c3cc(C(=O)N(C)C)n(Cc4ccc(C(F)(F)F)nc4)c3C[C@H]2CN1C(=O)c1ccccc1	none (no result: FXIIa mix inh, FXIa inh mix, Her2 expr inh)
Nc1c(C(=O)NCCN2CCOCC2)c2nc3ccccc3nc2n1-c1ccc2c(c1)OCO2	none
CC(Oc1ccccc1F)C(=O)Nc1ccc2ccccc2c1 (configuration not stated)	MT1-MMP txn act 2 (no result: FXIIa mix inh, FXIa inh mix, Her2 expr inh)
C=CCNC(=O)c1ccc(Cl)cc1Cl	FXIa inh mix 25
COc1ccc(CN(C(=O)c2ccco2)c2ccccc2)cc1	none (no result: FXIIa mix inh, FXIa inh mix, Her2 expr inh)
Cc1ccc(CNC(=O)[C@H](C)[C@@H]2C[C@@]2(C)[C@@H](NC(=O)OCc2ccccc2)c2ccccc2)c(F)c1F	none (no result: FXIIa mix inh, FXIa inh mix, Her2 expr inh)
OC(CN1CCN(c2cccc(C(F)(F)F)c2)CC1)c1c[nH]c2ccccc12 (configuration not stated)	Her2 expr inh -22
CCC(Sc1nc2cc3c(cc2c(=O)n1Cc1ccco1)OCO3)C(=O)Nc1cccc(OC)c1 (configuration not stated)	Her2 expr inh -17
COc1ccccc1-c1cc(C(F)(F)F)nc(S(C)(=O)=O)n1	none (no result: FXIIa mix inh, FXIa inh mix, Her2 expr inh)
COC(=O)[C@@H]1C[C@H]1[C@@H](NS(=O)(=O)c1ccc(-c2ccccc2)cc1)c1ccccc1	none (no result: FXIIa mix inh, FXIa inh mix, Her2 expr inh)
CCCCc1ccc(-c2ccc(Br)cc2)nc1	MT1-MMP txn act 2 (no result: FXIIa mix inh, FXIa inh mix, Her2 expr inh)
Nc1c(C(=O)NCc2ccc3c(c2)OCO3)c2nc3ccccc3nc2n1CCCN1CCOCC1	Her2 expr inh 3.8
COC(=O)CSc1nnc(-c2ccc(S(=O)(=O)N3CCCCC3)cc2)o1	none
CCCCCc1c(O)nc(SCC(=O)O)[nH]c1=O	none (no result: FXIIa mix inh, FXIa inh mix, Her2 expr inh)
CNC(=O)[C@H](C)[C@H]1C[C@]1(C)[C@H](NC(=O)OCc1ccccc1)c1ccccc1	none (no result: FXIIa mix inh, FXIa inh mix, Her2 expr inh)
Nc1cc(N)nc(SCCOc2ccccc2F)n1	FXIa inh mix 77
FC(F)(F)c1ccc(C2[C@H]3CN(CC4CCCCC4)[C@H](c4ccccc4)C34CC2(c2ccccc2)C4)cc1 (some centres not stated)	none (no result: FXIIa mix inh, FXIa inh mix, Her2 expr inh)
COc1cccc(C2=NC(C)(C)NC(c3ccccc3O)C2)c1 (configuration not stated)	MT1-MMP txn act 2.1
CCOc1cc(S(=O)(=O)NCCc2ccccc2C)c(OCC)cc1-n1cnnn1	none
O=C(NCc1ccc2c(c1)OCO2)c1cccc(N2CCCC2=O)c1	FXIIa mix inh 27 (no result: MT1-MMP txn act)
CS(=O)(=O)c1nc(-c2ccco2)cc(C(F)(F)F)n1	Her2 expr inh -22
Cc1[nH]c2ccccc2c1C(=O)COC(=O)C1CCC(=O)N1 (configuration not stated)	Her2 expr inh -21
O=C(NCc1cccs1)C1CCN(S(=O)(=O)c2cccc3cccnc23)CC1	none
COc1cc2c(cc1OC)CN(c1ccc(-c3ccccc3OC)nn1)CC2	Her2 expr inh -3.7
N=C1N(/N=C/c2ccccc2)C(=Nc2ccccc2)C(=S)N1c1ccccc1	MT1-MMP txn act 2 (no result: FXIIa mix inh, FXIa inh mix, Her2 expr inh)
O=C(O)c1ccc2c3c(ncnc13)-c1ccccc1C2=O	Her2 expr inh -16
CCc1cc(C(=O)Nc2ccc(C)cc2Br)cs1	MT1-MMP txn act 2 (no result: FXIIa mix inh, FXIa inh mix, Her2 expr inh)
COCCOC(=O)c1c(C)nc(SCC(=O)Nc2cccc3ccccc23)c(C#N)c1-c1ccco1	none (no result: FXIIa mix inh, FXIa inh mix, Her2 expr inh)
Cc1c(CCC#N)c(N2CCN(C3CCCCC3)CC2)n2c(nc3ccccc32)c1C#N	Her2 expr inh -16
Oc1ccc(N=Cc2ccc(-c3cccs3)s2)cc1	Her2 expr inh -22

Screens deposited in PubChem BioAssay by several laboratories.
